Compound activity as filed in PubChem.
IL-1B inflam inh = qHTS for Inhibitors of Inflammasome Signaling: IL-1-beta AlphaLISA Primary Screen; THP-1 LPS/ATP IL-1B secretion, AlphaLISA, 16 h; hits give low values; 4.7% of 360,000 active; activity change, % at 57.5 µM; in the data active = activity change below about -50%; inconclusive = mostly about -30% to -49%
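THP-1 cells pretreated 1 hr with compounds (up to 57.5 uM final), then stimulated with LPS (250 ng/mL final) plus ATP (1.25 mM final); secreted IL-1B measured by AlphaLISA after 16 hr, decreased signal indicating inhibition.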
TDP1 cell CPT = qHTS for Inhibitors of human tyrosyl-DNA phosphodiesterase 1 (TDP1): qHTS in cells in presence of CPT | Potency, µM (doses to about 46.2 µM), inactives show at the top dose activity change, negative = growth inhibition, most hits filed as inhibitors | chicken DT40 Tdp1-/-;hTDP1 cells + 20 nM CPT, ATP luminescence, 48 h | 12% of 420,000 active; note: potency is the fitted concentration of half-maximal effect; nearly all actives have a fitted effect of over 55% in size
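Cell growth measured by CellTiter-Glo luminescence after a minimum 48 h, 37 C compound exposure with 20 nM CPT in Tdp1-knockout DT40 cells stably expressing hTDP1, seeded 400/well; qHTS titration format.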
TDP1 cell noCPT = qHTS for Inhibitors of human tyrosyl-DNA phosphodiesterase 1 (TDP1): qHTS in cells in absence of CPT | Potency, µM (highest dose often 46.2 µM), inactives show at the highest dose activity change, negative = growth inhibition, hits mostly inhibitors | AID 686978, 2013 | 15% of 420,000 active | DT40 Tdp1-/- hTDP1 cells, no CPT, ATP luminescence, 48 h; note: potency is the fitted concentration of half-maximal effect; nearly all actives have a fitted effect of over 55% in size
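Readout: luminescence from CellTiter-Glo after 30 min in the dark at RT. Cells: DT40 Tdp1-/- with stable hTDP1, 400/well. Exposure: compounds alone, ≥48 hr, 37 °C.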
HT1080 IDH1KD tx = qHTS for induction of synthetic lethality in tumor cells producing 2HG: qHTS for the HT-1080-IDH1KD cell line; 2% of 360,000 active; HT-1080 IDH1 knockdown viability, ATP luminescence, 48 h; Potency, µM (titrated, usually from 46.1 µM), without a hit: top-dose activity, negative = toxicity, most hits filed as cytotoxic;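 note: potency is the fitted concentration of half-maximal effect; 0% = DMSO wells and -100% = cell-free medium wells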
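% activity derives from luminescence (CellTiter-Glo), normalised to DMSO and no-cell wells. HT-1080-IDH1KD cells, 750/well, had 48 h compound exposure at 37 °C.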
HT1080NT lethal = qHTS for induction of synthetic lethality in tumor cells producing 2HG: qHTS for the HT-1080-NT fibrosarcoma cell line. HT-1080-NT fibrosarcoma viability, CellTiter-Glo ATP luminescence, 48 h. Potency, µM (top dose mostly 46.1 µM), inactives show at the highest dose activity, negative = less viability, most hits filed as cytotoxic. 1.6% of 360,000 active;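 note: NT is the 2HG producing partner of a matched IDH1 knockdown line; potency is the fitted concentration of half-maximal effect; 0% = DMSO-treated cells and -100% = media-only wells without cells; nearly all actives have a fitted effect of over 55% in size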
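750 cells/well, RPMI + 5% FBS; 2 h settle, compound pin-transfer, 48 h at 37 degrees C. CellTiter-Glo 10 min RT, luminescence. Normalized to DMSO and media-only wells.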
* marks the source's active call; other numbers are inactive results; u = inconclusive; x = no result given; ! = not active in a repeat. Compounds with a hit are over-represented: about 19% of the library has one in this group of screens. Unless noted, calls come from the whole dose curve; as a rule, active = well fitted curve in the direction sought with a large enough effect; inconclusive = small, poorly fitted or top-dose-only effect, or another doubt; inactive = no such curve, though single readings can be large; an effect the other way counts as inactive or inconclusive. Unless noted, % is set by controls: 0 for no effect and ±100 for the full control effect.

SMILES | IL-1B inflam inh | TDP1 cell CPT | TDP1 cell noCPT | HT1080 IDH1KD tx | HT1080NT lethal
CC(C)[C@H](CO)NC(=O)[C@H]1O[C@@H](n2ccc(=O)[nH]c2=O)[C@H](O)[C@@H]1O | 24 | -25% | 1% | 18% | 11%
CCOc1ccc(CNC(=O)CCc2cn(Cc3ccccc3)c3ccccc23)cc1 | 36 | -24% | u | -5% | -10%
Nc1c(C(=O)Nc2ccccc2F)sc2nc3c(cc12)CCCCCC3 | x | 2.6µM* | 3.7µM* | x | x
Cc1c(C(=O)N(Cc2ccccc2F)C2CCS(=O)(=O)C2)oc2ccc(F)cc12 (configuration not stated) | x | 16µM* | 21µM* | x | x
O=C(Cn1cc[n+](CC(=O)c2ccc(Cl)cc2Cl)c1)c1ccc(Cl)cc1Cl | -82* | u | 26µM* | -8% | -15%
O=C(CNc1cccc(S(=O)(=O)N2CCOCC2)c1)Nc1ccc(C(F)(F)F)cc1 | u | u | 16µM* | -23% | -8%
COc1ccc(OCC(=O)Nc2nc3c(s2)CCCC3)cc1 | -10 | u | u | 0% | 6%
COCCCNc1ncnc2sc3c(c12)CCC(C)C3 (configuration not stated) | -8 | u | 23µM* | u | -25%
Cc1cc(OC(C)C(=O)N(Cc2ccco2)Cc2ccco2)cc(C)c1Cl (configuration not stated) | x | 15µM* | 9.2µM* | x | x
O=C(CSc1nnc(SCc2cccc3ccccc23)s1)Nc1ccc(C(=O)O)cc1 | 13 | 18µM* | 21µM* | u | 16%
CC(C)c1ccc(NC2CCCN(C(=O)c3ccsc3)C2)cc1 (configuration not stated) | u | 23µM* | 18µM* | 2% | -6%
Cn1cccc1/C=N/NC(=O)c1ccn[nH]1 | 3 | 14% | 1% | 2% | 3%
O=c1[nH][nH]c(C(F)(F)F)c1C=NCc1cccs1 | 14 | -5% | -11% | 1% | 12%
COc1ccc(C(=O)Nc2ccc3c(c2)CCCN3S(=O)(=O)c2ccc(C)cc2)cc1 | x | 21µM* | 13µM* | x | x
CCN(CC)C(=O)Cn1cc(SCC(=O)NC2CCCCC2)c2ccccc21 | -23 | -23% | -21% | 0% | -2%
COc1ccc(-n2nnnc2C2(C)CCC(=O)N2Cc2ccccc2)cc1 (configuration not stated) | 0 | 20% | 8% | 12% | 20%
CCN1c2ccccc2-c2nc(SCC(=O)Nc3cccc(C)c3C)ncc2S1(=O)=O | x | u | 21µM* | x | x
c1coc(-c2nc(-c3ccco3)c(-c3ccco3)nc2-c2ccco2)c1 | 14 | u | u | u | u
N=c1c(C(=O)NCCc2ccccc2)cc2c(=O)n3ccccc3nc2n1CC1CCCO1 (configuration not stated) | 22 | u | u | -15% | -23%
COc1ccc(S(=O)(=O)N(C)CC(=O)Nc2ccc(C)cc2)cc1OC | -14 | 23µM* | u | -2% | -4%
CC1CCN(C(=O)c2[nH]cnc2C(=O)N[C@@H](C)c2ccccc2)CC1 | 21 | -1% | -21% | 5% | 10%
CN(C(=O)CSc1nc2ccc(NC(=O)CCc3ccccc3)cc2s1)c1ccccc1 | x | 18µM* | 15µM* | x | x
Cc1ccc(NC(=S)Nc2cccnc2)c(S(=O)(=O)N2CCCCC2)c1 | -4 | 23µM* | 16µM* | u | u
CC(C)(C)NC(=O)CSc1nnc(C2CC2)n1-c1ccccc1 | -1 | 2% | -15% | 22% | 10%
CC1CCN(CC(=O)n2c3c(c4ccccc42)CCCC3)CC1 | -14 | u | u | u | u
